RBX1-CUL1 inh: inhibitors of human ROC1-CUL1 ubiquitin ligase activity. hit rate 0.6% among 140,000. AID 1347404. in vitro K48 di-Ub FRET, acceptor:donor ratio, 45 min. P62877+Q13616. inhibition, % at 10 µM; in the data active = inhibition above about 25%
Target sequence (P62877 whole entry, looked up): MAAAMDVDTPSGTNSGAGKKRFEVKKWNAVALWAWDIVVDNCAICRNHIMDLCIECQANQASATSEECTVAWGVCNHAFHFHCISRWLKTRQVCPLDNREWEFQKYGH
Target sequence (Q13616 whole entry, looked up): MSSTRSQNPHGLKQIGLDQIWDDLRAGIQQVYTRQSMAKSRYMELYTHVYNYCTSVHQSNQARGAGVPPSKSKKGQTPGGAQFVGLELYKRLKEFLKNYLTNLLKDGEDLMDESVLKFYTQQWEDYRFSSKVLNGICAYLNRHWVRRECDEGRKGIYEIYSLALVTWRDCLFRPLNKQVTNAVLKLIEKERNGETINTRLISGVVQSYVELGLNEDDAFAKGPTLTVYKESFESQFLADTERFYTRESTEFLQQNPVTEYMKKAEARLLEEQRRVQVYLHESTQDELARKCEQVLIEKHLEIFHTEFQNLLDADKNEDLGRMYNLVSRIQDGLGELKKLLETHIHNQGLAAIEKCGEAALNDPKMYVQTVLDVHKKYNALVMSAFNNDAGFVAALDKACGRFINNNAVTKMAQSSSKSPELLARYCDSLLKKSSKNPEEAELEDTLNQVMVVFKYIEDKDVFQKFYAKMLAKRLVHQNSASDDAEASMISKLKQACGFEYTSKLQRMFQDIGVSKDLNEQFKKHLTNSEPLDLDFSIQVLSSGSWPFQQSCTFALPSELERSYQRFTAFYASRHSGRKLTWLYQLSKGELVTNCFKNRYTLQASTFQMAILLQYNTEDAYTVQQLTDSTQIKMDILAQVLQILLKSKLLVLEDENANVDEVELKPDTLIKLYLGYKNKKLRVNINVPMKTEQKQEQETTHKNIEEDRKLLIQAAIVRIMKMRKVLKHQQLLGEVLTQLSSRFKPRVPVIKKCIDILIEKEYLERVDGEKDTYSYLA
* marks the source's active call; other numbers are inactive results. The entries come from a sample that favours hits as a whole.

SMILES | RBX1-CUL1 inh
COc1ccc(C(=O)Nc2nc3nc(C)c(Cc4ccccc4)c(=O)n3[nH]2)cc1OC | 1
Cc1ccc(Cl)c(-n2nnc(C(=O)Nc3ccccc3)c2C)c1 | -4
O=C1NN(c2ccc(Br)cc2)C(=O)/C1=C\c1ccc(O)cc1 | 2
Cc1ccc(-c2noc(-c3ccc(N4CCCCC4)c([N+](=O)[O-])c3)n2)cc1 | -5
C=CCOc1ccc(CNCc2ccc(F)cc2)cc1OCC | -8
CCN(CC)c1ccc(/C=C(\C#N)C(=O)N2CCN(c3ccccc3)CC2)cc1 | -2
CCCOc1ccc(-c2csc3ncn(CCC(C)C)c(=O)c23)cc1 | 7
COc1ccccc1C(=O)n1nc(-c2ccco2)nc1NCc1ccc(Cl)cc1 | 3
O=C(CSC1=Nc2ccccc2N=C(c2ccc(F)cc2)C1)NCc1ccc(Cl)cc1 | -12
Cn1cccc1/C=C1/C(=O)ON=C1c1ccccc1 | 2
CCOC(=O)Nc1ccc(Br)cc1F | 3
COc1cccc(NC(=O)Nc2ccc3c(c2)nc(C)n3C)c1 | 4
O=C1C(=O)N(c2nnc(SCc3ccccc3Cl)s2)C(c2ccc(Cl)cc2)C1C(=O)c1cc2ccccc2o1 (configuration not stated) | 29*
CC1=C(C#N)C(=O)N(CC(C)O)C(=O)/C1=C/c1ccc(-c2ccc(Br)cc2)o1 (configuration not stated) | 47*
Cc1cc(C)cc(N2CCN(C(=O)Cn3cc(NC(=O)CCC(=O)c4ccccc4)cn3)CC2=O)c1 | -9
CCOc1cc(CN2CCC(C(Cc3ccccc3)N(C(=O)c3ccco3)C3CC3)CC2)ccc1O (configuration not stated) | 2
CCOC(=O)c1cccc2c1N[C@@H](c1ccc(F)cc1)[C@H]1CC=C[C@@H]21 | 10
Cc1ccc(N2NC(=O)/C(=C/c3ccc(F)cc3)C2=O)cc1 | 71*
CCOc1cc(/C=C2/C(=O)N(c3cccc(C(=O)O)c3)N=C2C)ccc1OCC(=O)Nc1ccccc1 | 36*
CCOc1cccc(CNc2ccc(O)cc2)c1OCc1ccccc1 | 97*
O=C1C2=CC(C=NCC(O)CO)C(=O)N2c2ccccc21 (configuration not stated) | 25*
Cc1ccc2c(c1)C(=O)CC(CSc1nnc(NC(=O)c3ccccc3C)s1)=N2 | -2
Nn1c(=S)[nH]nc(/C=C/c2ccco2)c1=O | 96*
O=C(NCCN1CCCCC1)c1ccc(Cn2c(SCc3cccc(F)c3)nc3cccnc32)cc1 | -7
COc1ccccc1NC(=O)N(Cc1nnc2n1CCCCC2)c1ccc(F)cc1 | 5
SMILES | RBX1-CUL1 inh
Cc1ccc(N=C2S/C(=C\c3ccc(O)cc3)C(=O)N2c2ccc(C)cc2)cc1 | -9
COc1cccc([C@H]2Nc3ccc(S(=O)(=O)Nc4ccc(C)c(C)c4)cc3[C@H]3C=CC[C@H]32)c1 | -5
OCCN(CCO)Cc1ccc2ccc3cccc4ccc1c2c34 | 0
COc1cc(/C=C2\C(=O)N(c3ccc(S(N)(=O)=O)cc3)N=C2C)cc(OC)c1OC | 32*
COC(=O)c1c(NC(=O)c2ccc(OC)cc2)sc2c1CCCCCC2 | -3
N#CC1=c2s/c(=C/c3cccc(C(F)(F)F)c3)c(=O)n2C(=N)C(C#N)C1c1cccc(C(F)(F)F)c1 (configuration not stated) | -2
Cc1ccc(NC(=O)c2ccc(Cl)cc2Cl)c(S(=O)(=O)O)c1 | 96*
CN(C)S(=O)(=O)N1CCC(C(=O)Nc2cc(Cl)ccc2Cl)CC1 | 1
CC(=C/C(=O)O)/C=C/c1ccc(Cl)o1 | -1
CN(C)c1ccc(/C=C2\C(=O)NN(c3ccccc3)C2=O)cc1Br | -4
Cn1cccc1/C=N/Nc1nncc(-c2ccccc2)n1 | 4
COC(=O)c1ccc([C@H]2Nc3ccc(S(=O)(=O)Nc4ccc(C)cc4)cc3[C@H]3C=CC[C@H]32)cc1 | 11
CCc1ccc2occ(CC(=O)N(Cc3ccc(N(C)C)cc3)C3CCS(=O)(=O)C3)c2c1 (configuration not stated) | -9
COc1cccc(NC(=O)CSc2nnc(COc3cccc(C)c3)o2)c1 | 4
CNCc1cn(C2CCN(C(=O)c3ccc4ncccc4c3)CC2)nn1 | 7
CCOC(=O)C=CCn1nnn(-c2ccc(Cl)cc2)c1=O | 2
COc1ccc(Br)cc1/C=C1/C(=O)NN(c2cccc(Cl)c2)C1=O | 89*
Cc1ccc(C(=O)O)cc1-c1ccc(/C=C2\SC(=O)N(Cc3ccccc3)C2=O)o1 | 14
COc1cccc(C(=O)N=C2Cc3cc(OC)ccc3OC2=O)c1 | -3
COc1cccc(N2CC(NC(=O)C(c3ccccc3)c3ccccc3)CC2=O)c1 (configuration not stated) | -7
COc1ccccc1OCCn1c(-c2ccc(Cl)cc2)nc2ccccc2c1=O | -4
CN=C1CC=C(Br)C=C(C(=O)/C=C/c2ccc(Cl)cc2Cl)C1=O | 4
CN(Cc1ccc(F)cc1)C(=O)Nc1nnc(Cc2ccccc2)s1 | 6
Nc1sccc1C(=O)c1ccccc1 | 8
Cc1ccccc1NC(=O)C1C(=O)N(CCO)C2(C)CC1c1ccccc1O2 (configuration not stated) | 6
SMILES | RBX1-CUL1 inh
CCOCC(=O)Nc1ccccc1C(=O)O | 103*
O=C(Cn1ccc2cc(S(=O)(=O)N3CCCCCC3)ccc21)NCCc1ccccc1Cl | 0
Nc1nc(N)c2c(F)c(N)ccc2n1 | 65*
CC1=NN(c2ccc(S(N)(=O)=O)cc2)C(=O)/C1=C\c1ccc(N(C)C)cc1 | 7
CCOc1cc(/C=C2\C(=O)N(c3cccc(C(=O)O)c3)N=C2C(F)(F)F)ccc1OCC(=O)Nc1ccccc1OC | 15
NN1C(=O)/C(=C/c2ccc(-c3cccc(Cl)c3)o2)SC1=S | 1
Cc1ccc(-c2nn3c(C)nnc3s2)cc1NC(=O)c1sc2ccccc2c1Cl | -2
COc1cccc(-n2cc(CNC(=O)c3cn(C4CC4)cc(C(=O)NC4CCCCC4)c3=O)cn2)c1 | 2
O=C(Oc1ccc(S(=O)(=O)O)cc1C(=O)O)c1ccc(=O)oc1 | 5
O=C1CCCN1c1ccc(S(=O)(=O)N2CCN(c3ccc(F)cc3)CC2)cc1 | 1
COc1ccc2c(=O)c(I)coc2c1 | -2
Cc1occc1C(=O)N1CCC(N2CCCC(C(=O)NC3CC3)C2)CC1 (configuration not stated) | 25*
CN(C)S(=O)(=O)N1CCC(n2c(C(F)(F)F)nc3cccnc32)CC1 | -5
Cc1cc(C)cc(N2C(=O)/C(=C/c3cn(CC(=O)N4CCC(C)CC4)c4ccccc34)C(=O)NC2=S)c1 | -6
CC(=O)Oc1ccc2occ(C(=O)c3cccs3)c2c1 | -5
Cc1nc(-c2ccc(S(=O)(=O)N3CCN(c4ccccc4F)CC3)cc2)co1 | -6
CCOc1cc(CNCCO)cc(Br)c1OCc1ccc(Cl)cc1 | 2
N=C1/C(=C/c2ccc(Br)o2)C(=O)N=C2SC=C(c3ccccc3)N12 | -8
CC1=C(C#N)C(=O)N(CCO)C(=O)/C1=C\c1ccc(-c2ccccc2)o1 | -12
CCOC(=O)c1cc(-c2ccccc2)n(CCC(=O)Nc2ccc(C(F)(F)F)cc2)c1C | 6
COc1ccccc1N1CCN(C(=O)c2cc3nc(-c4ccc(Br)cc4)cc(C(F)(F)F)n3n2)CC1 | -4
CC1=CC(=Cc2c(O)n(-c3cccc(Cl)c3Cl)c(=S)[nH]c2=O)C(C)=N1 | 93*
CCCCCCN1C(=O)NC(=O)/C(=C\c2ccc3c(c2)OCO3)C1=O | 7
COc1cc(C=C2C(=O)NC(=S)NC2=O)c(Cl)cc1O | 1
COC(=O)c1cccc2c1N[C@@H](c1ccncc1)[C@H]1CC=C[C@@H]21 | 0
SMILES | RBX1-CUL1 inh
COc1cc(/C=C2\C(=O)N(c3ccc(S(N)(=O)=O)cc3)N=C2C(F)(F)F)ccc1OCC(C)C | 35*
Cc1ccc(C2=NN3C(=N)/C(=C/c4cccc(OCc5ccc(F)cc5)c4)C(=O)N=C3S2)cc1 | -7
COc1ccc(CCCNC(=O)c2ccc(N3CC[C@H](O)C3)nc2)cc1 | 9
O=C1SC(SCc2ccccc2Cl)=N/C1=C\c1ccc(C(=O)O)cc1 | 54*
COc1cccc(CN2CCCC3(CCN(C(=O)c4cnc(C)cn4)C3)C2)c1 (configuration not stated) | 8
Cc1ccc(-c2nn(-c3ccccc3)cc2/C=N/NC(=O)COc2ccc([N+](=O)[O-])cc2)cc1 | -10
